Values joined by “and” are separate entries in the source; they are usually repeats but may differ in a detail not shown here. Identical values can stand only once. More than one record can exist for a structure, and the calls need not agree. Active and inactive are the calls of the source. How the source made its calls: active means hit-call score of the fitted dose curve at least 0.9, where 1 is the maximum; inactive means score below 0.9.
experiment: ATG_TGFb_CIS: Attagene CIS-FACTORIAL HepG2 Assay for human Transforming Growth Factor (TGF) (AID 2282967); conditions: HepG2 Attagene CIS TGFb reporter, mRNA transcription; actives raise or lower the signal
Experimental: ATG_CIS is a cell-based, multiplexed-readout assay that uses HepG2, a human liver cell line, with measurements taken at 24 hours after chemical dosing in a 24-well plate.ATG_TGFb_CIS is one of 52 assay component(s) measured or calculated from the ATG_CIS assay. It is designed to make measurements of mRNA induction, a form of inducible reporter, as detected with fluorescence intensity signals by Reverse transcription polymerase chain reaction (RT-PCR) and Capillary electrophoresis technology.Data from the assay component ATG_TGFb_CIS was analyzed into 1 assay endpoint. This assay endpoint, ATG_TGFb_CIS, was analyzed with bidirectional fitting relative to DMSO as the negative control and baseline of activity. Using a type of inducible reporter, measures of mRNA for gain or loss-of-signal activity can be used to understand the reporter gene at the transcription factor-level as they relate to the gene TGFB1. Furthermore, this assay endpoint can be referred to as a primary readout, because this assay has produced multiple assay endpoints where this one serves a reporter gene function. To generalize the intended target to other relatable targets, this assay endpoint is annotated to the growth factor intended target family, where the subfamily is transforming growth factor beta.
Human liver HepG2 cells are transiently transfected with multiple reporter transcription units (MRTUs) in 6-well plates using FuGene 6 reagent (Roche; 3 ml FuGene/1 mg DNA). The MRTU constructs are regulated by a cis-regulating element (promoter). […] A major difference between the CIS and TRANS system is that in CIS activities of endogenous TFs are measured, whereas the TRANS assay evaluates changes in activities of exogenous, chimeric NR-Gal4 proteins. […] At the end of 24 hour incubation, total RNA was isolated using TriZol reagent (Invitrogen). The isolated RNA is then reverse-transcribed using oligo(dT) primer and Mo-MLV reverse transcriptase (Invitrogen) with DNAse I (Ambion) treatment for 30 min. The one-tenth of the produced cDNA was amplified by PCR using Taq DNA polymerase (Invitrogen) and two reporter sequence-specific primers. The PCR products were fluorescently labeled by primer extension with 6-arboxyfluorescein (6-FAM) 5'-labeled reporter sequence-specific primer (2 min at 95 C, 20 s at 68 C and 10 min at 72 C) and these products were digested with 5U of HpaI (New England Biolabs) for 2h at 37 C. The fragments were purified using Qiaquick PCR columns (Qiagen), analyzed on an ABI 3130xL genetic analyzer (Applied Biosystems) with peak positions identified by using a set of X-rhodamine (ROX)-labeled MapMarker1000 molecular weight standards (BioVentures). The raw capillary electrophoresis data was processed using Attagraph software (Attagene).

Structure (SMILES) | outcome | AC50
CC(C)(C)c1cc(O)ccc1O | inactive | –
CCOC(=O)/C=C(C)/C=C/C[C@@H](C)CCCC(C)C | – | 47400 nM (active)
O=C(O)C(F)(F)C(F)(F)C(F)(F)C(F)(F)C(F)(F)C(F)(F)F | inactive | –
N#Cc1ccccn1 | inactive | –
Cc1ccc2ccccc2c1C | inactive | –
OCC(O)CCl (stereo not given) | inactive | –
COS(=O)(=O)c1ccc(C)cc1 | inactive | –
Nc1ccc(-c2ccc(N)c(Cl)c2)cc1Cl | inactive | –
O=[N+]([O-])c1ccc2c3c(cccc13)CC2 | – | 82.3 nM (active)
COP(=S)(OC)Oc1ccc(S(=O)(=O)N(C)C)cc1 | inactive | –
CCCCCCCCCl | inactive | –
C=C(C)C(=O)[O][Sn]([CH2]CCC)([CH2]CCC)[CH2]CCC | inactive | –
CNC | inactive | –
O=C/C=C/c1ccccc1 | inactive | –
CCc1ccccc1C | inactive | –
COc1ccccc1OC | inactive | –
N#CCCO | inactive | –
Nc1ccc(Cl)cc1C(=O)c1ccccc1 | inactive | –
CC12CC1(C)C(=O)N(c1cc(Cl)cc(Cl)c1)C2=O (stereo not given) | inactive | –
CCOP(=O)(CN(CCO)CCO)OCC | inactive | –

Structure (SMILES) | outcome | AC50
CN(C)N=O | inactive | –
Oc1c(I)cc(I)cc1I | inactive | –
COc1cccc(C=O)c1 | – | 175 nM (active)
O=C(CCl)CCl | inactive | –
CC(Br)C(=O)O (stereo not given) | inactive | –
CN(C)P(=O)(N(C)C)N(C)C | inactive | –
CCCCC(CC)CO[N+](=O)[O-] (stereo not given) | inactive | –
CCC(C)c1cccc(C(C)CC)c1O (stereo not given) | inactive | –
c1cc[c]([Hg][c]2ccccc2)cc1 | inactive | –
C[C@H]1CCCC(=O)CCC/C=C/c2cc(O)cc(O)c2C(=O)O1 | inactive | –
C[C@]12CCC(=O)C[C@@H]1CC[C@@H]1[C@@H]2CC[C@]2(C)[C@@H](O)CC[C@@H]12 | inactive | 123 µM (active) and 99.6 µM (active)
CC(C#N)CCC#N (stereo not given) | inactive | –
C=CC(=O)N(C)C | inactive | –
CC(C)OC(=O)Nc1ccccc1 | inactive | –
Nc1cccc(Cl)c1 | – | 739 nM (active)
COc1cc2c(cc1OC)[C@@]13CCN4CC5=CCO[C@H]6CC(=O)N2[C@H]1[C@H]6[C@H]5C[C@H]43 | inactive | –
N#CN=C(N)N | inactive | –
CC(=[OH+])/C=C(/C)[O-].CC(=[OH+])/C=C(/C)[O-].CC(=[OH+])/C=C(/C)[O-].[Al] | inactive | –
ClC(Cl)=C(Cl)C(Cl)=C(Cl)Cl | inactive | –
